tim23-1 inh: growth inhibitors of tim23-1 mutant yeast, primary screen, luminescence, uHTS; 1.3% of 330,000 active; AID 463212, 2010; S. cerevisiae tim23-1 growth, BacTiter-Glo luminescence, 24 h; inhibition, % at 20 µM;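 active = growth inhibition of the mutant yeast at or above 50%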;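 also: temperature-sensitive mutant grown at 25 °C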
Yeast superoxide: reduction of superoxide in aged yeast, primary screen, HTS. S. cerevisiae aged cells, superoxide DHE fluorescence; active compounds read low. superoxide response (% of plate mean), % at 10 µM. 0.18% of 330,000 active;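 active = superoxide response under a set limit, about three screen SD below normal, cut at about 65% in these data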;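 also: yeast aged for seven days with compound at 30 °C before DHE staining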
tim10-1 inh: growth inhibitors of tim10-1 mutant yeast, primary screen, luminescence, uHTS. S. cerevisiae tim10-1 ts strain growth, BacTiter-Glo, 24 h. AID 463190, 2010. inhibition, % at 20 µM. 2.2% of 330,000 active;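 active = inhibition of at least 40%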;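 also: mutant grown at 25 °C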
TIM10 inh: growth inhibitors of isogenic TIM10 control yeast, primary screen, counter-screen for tim10-1 yeast inhibitor project, luminescence, uHTS; S. cerevisiae TIM10 strain growth, BacTiter-Glo luminescence, 24 h; inhibition, % at 10 µM; 1.4% of 330,000 active;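 active = inhibition of 40% or more at the single tested concentration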;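 also: wild-type TIM10 isogenic control strain grown at permissive 25 °C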
NALP3 yeast inh: NALP3 inflammasome inhibitors in reconstituted yeast, primary screen, luminescence, uHTS; inhibition, % at 10 µM; 0.39% of 330,000 active; Yeast reconstituted NLRP3/ASC/caspase-1, beta-gal luminescence, 24 h; AID 2825, 2010;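 active = inhibition of 50% or more; inactive = inhibition below 50%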
tim23-1 conf: tim23-1 mutant yeast growth inhibitors, confirmation, luminescence, single concentration; inhibition, % at 20 µM; shares compounds with tim23-1 inh; 83% of 4,400 active; S. cerevisiae tim23-1 growth, BacTiter-Glo luminescence, 24 h;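 active = inhibition above about 39% in either of two replicate wells at 20 µM, limit read from the data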;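 also: temperature-sensitive tim23-1 mutant grown at 25 °C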
Hits are given with their value; - = inactive; . = no result shown; ! = a repeat was not active. An excerpt weighted towards active compounds, which were near 3.8% of everything screened.

SMILES	tim23-1 inh	Yeast superoxide	tim10-1 inh	TIM10 inh	NALP3 yeast inh	tim23-1 conf
Cc1c(O)ccc2c3c(c(=O)oc12)CCC(C)C3 (stereo unspecified)	-	-	-	-	-	.
COc1cccc(/C=C2\N=C(SC)SC2=O)c1OC	-	-	-	-	-	.
COc1ccc(-c2c(C#N)c(N)nc3c2CCc2ccccc2-3)cc1OC	51	-	-	-	-	-
Cc1ccc(C2=Nc3ccccc3N=C(C(Cl)Cl)C2)cc1	52	-	-	-	-	49
O=C(Nc1ccccc1)c1ccc2c(c1)OCCO2	-	-	-	-	-	.
CCc1cc2c(=O)c(-c3nc(C)cs3)coc2cc1O	-	-	-	-	-	.
CSC1=N/C(=C\c2ccccc2F)C(=O)S1	52	-	-	-	-	51
Cc1ccccc1C(=O)NNC(=S)NC(=O)c1ccccc1	-	-	-	-	-	.
Cc1ccc(Nc2nc(-c3cccnc3)nc3ccccc23)cc1	56	-	-	-	-	56
O=[N+]([O-])c1ccc2nc(-[n+]3c(-c4ccccc4)cc(-c4ccccc4)cc3-c3ccccc3)[nH]c2c1	-	-	-	-	-	.
CCCC(CCC)c1nnc(NC(=O)c2ccco2)s1	62	-	-	-	-	64
COc1ccc(N(CC(=O)NCCc2ccc(OC)c(OC)c2)S(=O)(=O)c2ccc(OC)c(OC)c2)cc1	-	-	-	-	-	.
CCCc1nc2sc3ccccc3c(=O)c2c(=O)n1Cc1ccc(OC)cc1	52	-	-	-	-	45
CC(C)(C)CC(=O)NC(=S)Nc1ccccc1C(F)(F)F	50.9	-	-	-	-	-
Cc1ccc(NC(=S)NC(=O)C2CCCC2)cc1C	54	-	-	-	-	42
CCNC(=O)NCCc1c[nH]c2ccc(Cl)cc12	-	-	-	-	-	.
CCc1ccccc1NC(=O)CC(NCc1ccccc1)C(=O)O (stereo unspecified)	-	-	-	-	-	.
CC(=O)NC(c1ccc(C)cc1)c1cc(Cl)c2cccnc2c1O (stereo unspecified)	62	-	-	-	-	68
O=[N+]([O-])c1cccc(NC(=S)N2CCc3ccccc3C2)c1	52	-	-	-	-	55
COc1ccc(CCNC(=S)Nc2cccc(C)c2C)cc1	50	-	-	-	-	-
COc1ccc(CCN(C)C(=S)Nc2ccc(SC(F)F)cc2)cc1OC	-	-	-	-	-	.
CCCN1CCN(S(=O)(=O)c2ccc3c(c2)NC(=O)C(C)S3)CC1 (stereo unspecified)	-	-	-	-	-	.
Fc1ccccc1NC(=S)NCCc1ccc(Cl)cc1	55	-	-	-	-	55
O=C(Nc1nc2cc3c(cc2s1)OCCO3)C1CCCCC1	56.9	.	-	-	-	57.0
CN(Cc1ccccc1)C(=O)COc1ccc(C(C)(C)C)cc1	-	-	-	-	-	.
SMILES	tim23-1 inh	Yeast superoxide	tim10-1 inh	TIM10 inh	NALP3 yeast inh	tim23-1 conf
CC(=O)NC(c1ccc(C(C)C)cc1)c1ccc2cccnc2c1O (stereo unspecified)	58	-	-	-	-	60
CCOc1nc2ccccc2cc1C=O	72.3	-	-	-	-	59.0
O=C1CC(Sc2ncccn2)C(=O)N1c1ccccc1 (stereo unspecified)	-	-	-	-	-	.
O=[N+]([O-])c1ccc2nc(Cl)nc(-c3ccccc3)c2c1	53.8	-	-	-	-	48.2
O=C(O/N=C1/CCSc2ccccc21)c1ccc(F)cc1	-	-	-	-	-	.
CC(C)(C)c1ccc(-c2nc(N)nc(N)n2)cc1	-	-	-	-	-	.
Cc1nn(-c2nc3ccccc3[nH]2)c(=O)c2ccccc12	.	-	.	.	.	.
O=C(Nc1nc2ccccc2[nH]1)c1ccc(OC(F)F)cc1	63	-	-	-	-	59

Screening results as filed in PubChem BioAssay.
